The values below come from the supplement of paper PMC6555819.

This test relates to VDR:RXRa (NR concentration 270 nM, RXRa partner concentration 90 nM). Nature of the test: PBM binding z-score (relative to random genomic background probes); higher = stronger binding; sequences stand for … in GC…GCGATTGACAGCGTAGAATGAAGG
The method, then: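 Protein-binding microarray (Agilent 4x180K custom design, double-stranded 60-nt probes: 5' GC cap, 34-nt variable region, 24-nt constant primer region; full probe sequence given). Purified or IVT nuclear receptor:RXRα heterodimers (3:1 NR:RXRα, mostly 270:90 nM) or homodimers were incubated for 1 h in PBS with 2% milk and no ligand, then detected with Alexa488 antibodies. Fluorescence from o1-orientation probes (~5 replicates averaged) was converted to z-scores against 500 random hg19 background probes. Variable regions are seed direct-repeat (DR0–DR5) sites, all their single-nucleotide variants and half-site ablations.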
CCGACTGGGGCATAAGGTTTCCATAAGCCAGCCC gave a PBM binding z-score of -0.182.

Sequence TCATATAGGTAATACAGGTGAAATTCGGCATCTA gave a PBM binding z-score of 1.12.

On to TCTCGTAGGACACGAAGGTCAGAGCTTTCCAGAG, for which the PBM binding z-score was determined as 1.71.

Sequence TAGCCTAGGTCATCGGCCAGTATACCACGCGAAC returned a PBM binding z-score of 2.15.

The sequence TCTATTAGTGGAAGGGCAACCGACGAGTCCGTTT registered a PBM binding z-score of 0.969.

As to CAGCCTATGTCAGGGCCAGTATAGGAGGAACGTT, the PBM binding z-score is -0.493.

Regarding TCATATAGGTAAACAGGTGAAAGACCGTAAGTTA, the PBM binding z-score turned out to be 1.05.

In the case of AGAATTAGGTTATTAAGATCAGGGAATTGCGGTC, the PBM binding z-score stood at 0.835.

The sequence ACTATTAGTTGACTTACGGCAACCGATACGACGC yielded a PBM binding z-score of 0.0942.

As to TATGCTAGGTCAACGATGGTCAGCTAATCTGCTA, the PBM binding z-score amounted to 1.79.

The sequence CGAACGAGAGCATGAGTTGATAGCAAATGCCGAT displayed a PBM binding z-score of -0.244.

As for CCTACTTGGCCAAAAAGGTCATTGATGCCGATAA, the PBM binding z-score was 4.82.

The sequence CTACCAAAGTGAACAAGGTCGTTGATTACTATTC came in with a PBM binding z-score of 3.07.

Sequence CAGCCTAGGCCAGGGCCAGTATAGGAGGAACGTT had a PBM binding z-score of -1.

TCAGACTGGTGAAGGTAACTCAGGTACGCAGTCG gave a PBM binding z-score of 0.31.

The sequence ACTATTAGTTGAGGCGAGGGCAACCGATAGGTTG showed a PBM binding z-score of 0.632.

With TCTAGCAGGCCAGAGGGTCGCTCAAGAGGTACGG, the PBM binding z-score was -0.181.

As for ATATGTGGGTTACATCCGGGTCATTCAGGCTATG, the PBM binding z-score stood at 4.41.

In turn, CAAACTAGGTCACCGGAAGGTCAAAGTCCGCATG gave a PBM binding z-score of 6.25.

Take CGTCAAAGTTCAACGTAACGTAACAGAAAGCAGC: the PBM binding z-score turned out to be 3.97.

Sequence TCTAGCAGGCCAGTGGGTCACTCAAGAGGTACGG returned a PBM binding z-score of 0.297.

In turn, TCAGACAGGTGAATGTAACTCAGGTACGCAGTCG showed a PBM binding z-score of 0.512.

TCATATAGGTAATACAGGCGAAAGTCGGCATCTA displayed a PBM binding z-score of 0.97.

For the sequence CCGACTGGGGCATAAGGTTACCTTAAGCCAGCCC, the PBM binding z-score is 0.0606.

Turning to ACAGACAGGTGCGTGAAGGTAACTCAGCTGGACG, the PBM binding z-score is -0.488.

CCTACTGGGCCATTCCGAGGTCATTGATCATATG gave a PBM binding z-score of 3.86.

With CAGCCTAGGTCAGTGCCAGTATAGGAGGAACGTT, the PBM binding z-score is -0.0475.

The sequence CCGACTCGGGCAGAAAGGTTACCATACCATCCGG yielded a PBM binding z-score of 0.699.

Take TCAGACAGGTGAAGGTAACTCAAGTACGCAGTCG: the PBM binding z-score came out at 1.12.

On to TTACCAAGGTGAATGGTCGTTGATGCACGCCTTG, for which the PBM binding z-score is -0.0229.

Sequence CGTCCAAGGTCAATGCTAGGTCAGTGCAAGCATT displayed a PBM binding z-score of 4.95.

Turning to TAGCCTAGGTCATTGGGCGAGTATAGTACGCATC, the PBM binding z-score is 2.14.

Sequence CCGACTGGGGCAAAGGTTACCTTACTCAGTACGA yielded a PBM binding z-score of 1.21.

For the sequence AGTCAAAGTTCACTATGTAACGTAAGATTCAGCT, the PBM binding z-score stood at 3.89.

CCTACTGGGCCATCAGGTCATTGAGATCAACGTT came in with a PBM binding z-score of 3.41.

Regarding AACACAGGGTCATCGTAGGCCAGAGTACGCACAG, the PBM binding z-score stood at 5.15.

For the sequence ATCTCTAGGTAAAGATAGTTCAGTGGATGCAAAT, the PBM binding z-score is 0.451.

The sequence GCTAGCAGTCCATTTGGGTCACTCAATGACGGGC returned a PBM binding z-score of 0.562.

Turning to TGAATGTGGTTATAAGATCAGGGAACGTTGCAAA, the PBM binding z-score is 0.157.

CCTACTGGGCCAAAAAGGTCATCGATGCCGATAA yielded a PBM binding z-score of 4.79.
